RecA intein inh = Mtb RecA intein splicing inhibitors, primary screen, biochemical, fluorescence, HTS | 290,000 compounds, 0.75% hits | AID 2221, 2009 | cell-free RecA intein splicing | inhibition, % (no concentration beside the values) | Protein RecA (Mycobacterium tuberculosis (strain ATCC 25618 / H37Rv)), P9WHJ3; in the data active = inhibition above about 30%;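 note: 0% = vehicle wells and 100% = reference inhibitor control wells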
Target sequence (P9WHJ3 whole entry, looked up): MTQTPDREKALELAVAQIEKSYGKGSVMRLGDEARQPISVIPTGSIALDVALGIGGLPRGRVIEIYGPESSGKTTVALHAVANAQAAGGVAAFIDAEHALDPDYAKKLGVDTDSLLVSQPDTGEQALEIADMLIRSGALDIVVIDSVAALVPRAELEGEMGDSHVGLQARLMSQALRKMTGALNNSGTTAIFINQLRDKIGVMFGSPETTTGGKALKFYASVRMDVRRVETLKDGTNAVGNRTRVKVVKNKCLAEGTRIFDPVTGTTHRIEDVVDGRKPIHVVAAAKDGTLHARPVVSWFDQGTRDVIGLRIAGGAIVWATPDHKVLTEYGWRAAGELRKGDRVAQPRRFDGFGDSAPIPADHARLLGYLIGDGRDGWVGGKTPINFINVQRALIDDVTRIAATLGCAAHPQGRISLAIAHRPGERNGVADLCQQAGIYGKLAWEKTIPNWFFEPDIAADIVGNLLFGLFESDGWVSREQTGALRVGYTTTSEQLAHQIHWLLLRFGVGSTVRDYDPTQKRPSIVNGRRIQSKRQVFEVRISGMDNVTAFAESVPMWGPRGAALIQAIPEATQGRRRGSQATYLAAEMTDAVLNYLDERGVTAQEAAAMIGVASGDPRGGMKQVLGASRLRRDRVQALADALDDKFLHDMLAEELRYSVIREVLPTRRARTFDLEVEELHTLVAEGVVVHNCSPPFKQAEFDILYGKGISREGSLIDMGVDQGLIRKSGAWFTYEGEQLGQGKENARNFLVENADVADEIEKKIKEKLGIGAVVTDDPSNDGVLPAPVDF
CCHF vOTU inh = CCHFV vOTU protease inhibitors, primary screen, biochemical, Pep-AMC substrate, fluorescence; 370,000 compounds, 0.55% hits; AID 651958, 2012; Crimean-Congo hemorrhagic fever virus L polyprotein viral ovarian tumor (vOTU) protease …; inhibition, % at 11.5 µM; note: 0% = vehicle wells with enzyme and 100% = no enzyme wells
Mtb FBA inh = Mtb FBA enzyme inhibitors, primary screen, biochemical, fluorescence, strain H37Rv. inhibition, % at 1 µM. 360,000 compounds, 2.3% hits. Fructose-bisphosphate aldolase (Mycobacterium tuberculosis (strain ATCC 25618 / H37Rv)), …. purified M. tuberculosis FBA, fluorescence read-out; in the data active = inhibition above about 27%;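 note: 0% = vehicle and 100% = reference inhibitor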
GDH-TPI inh = GDH-TPI coupling enzyme inhibitors, primary screen, artefact control for M. tuberculosis FBA inhibitor project, biochemical, absorbance, full deck. AID 588335, 2011. inhibition, % at 4.8 µM. 360,000 compounds, 1.2% hits. GDH-TPI coupled enzyme counterscreen, NADH absorbance;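 note: 0% = DMSO wells and 100% = wells lacking the enzyme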
Active calls of the source: *; i = inactive; nt = no result shown; + = active, no number. Hits are enriched below; roughly 4.2% of the tested compounds scored in any of these assays. Cut-off read from the data, not from the text of the source, unless noted: active = inhibition above about 30%; inactive = the rest.

SMILES	RecA intein inh	CCHF vOTU inh	Mtb FBA inh	GDH-TPI inh
CCCCN(C)CCNC(=O)CCn1nc(-c2ccc(Cl)cc2)ccc1=O	-1	-4	1	8
COc1nc(OC)nc(N2CCC(C(=O)N(C)Cc3ccco3)CC2)n1	nt	2	nt	nt
Cc1cc(C)cc(N(CC(=O)N2CCCCCC2)S(C)(=O)=O)c1	1	-9	1	-14
COc1ccc(Cl)cc1-n1c(=S)sc2c(=O)[nH]c(SCC(=O)NCC3CCCO3)nc21 (centres undefined)	nt	10	0	38*
O=C(c1ccccc1)c1c[nH]c(C(=O)C(Cl)(Cl)Cl)c1	46*	24	-1	1
CCOC(=O)CNc1c(-c2ccc(OC)cc2)nc2ccc(Cl)cn12	-6	-2	1	14
O=C(c1cccnc1)N1CCN(c2ccc(Cl)cc2)CC1	-1	-13	3	32*
COc1ccc(-c2cc(-c3ccc(OC)cc3)nc(-c3ccc4c(c3)NC(=O)CO4)c2)cc1	0	11	1	32*
Cc1ccc(S(=O)(=O)C(C#N)c2nc3ccccc3nc2N2CCCC2)cc1 (centres undefined)	-10	-27	128*	11
COC(=O)C1C2c3ccccc3OC1(C)N=c1s/c(=C/c3cn(C)nc3C)c(=O)n12 (centres undefined)	0	17	-7	55*
C=C(C)COc1ccc2c(C)c(CC(=O)N3C[C@H]4C[C@@H](C3)c3cccc(=O)n3C4)c(=O)oc2c1C	1	-33	124*	12
CN1CCN(c2nc(-c3ccccc3)nc(-c3ccccc3)c2C#N)CC1	0	1	-2	4
Oc1ccc(-c2ccccc2)cc1CN1CCCCCC1	5	-15	-2	-5
CC1(C)CCC[C@]2(C)[C@H]3Cc4cc(O)ccc4O[C@]3(C)CC[C@@H]12	nt	12	1	-1
COc1ccc(-c2c(C#Cc3ccsc3)c3cc(-c4ccc5[nH]ccc5c4)ccc3n2C)cc1	nt	2	18	47*
CN(C)C(=O)COC(=O)c1cc(Cl)cc(Cl)c1N	-6	-184	127*	5
Cc1cc(=O)n2nc(N3CCC(C(=O)NCc4cccc(Cl)c4)CC3)sc2n1	2	16	2	11
O=c1c2ccccc2nc2c3ccccc3c(NCc3cccnc3)nn12	nt	3	2	3
CC(=O)NC(c1ccc(F)c(F)c1)c1nc(-c2ccc(C)c(C)c2)cs1 (centres undefined)	nt	-1	0	2
CCN(CC)CCCNC(=O)c1cn(CC)c2cc(N3CCN(C(=O)c4ccco4)CC3)c(F)cc2c1=O	-1	4	54*	20
CC(=O)Nc1ccc(NC(=O)CSc2nc3nc(-c4cccs4)cc(C(F)(F)F)c3c(=O)[nH]2)cc1	5	-10	10	14
COC(=O)Cn1c(=NC(=O)c2ccc(OC)cc2)sc2cc(OC)ccc21	-3	-10	11	36*
Cc1cc(C(=O)NC2CC(C)(C)Cc3c2cnn3-c2ccc(F)cc2)no1 (centres undefined)	nt	8	2	-7
COc1ccc(NC(=O)CN(C)C(=O)c2ccc(OCc3ccccc3)c(OC)c2)cc1	nt	-6	-1	9
Cc1ccc(OCCN2CCC2(C)C(=O)NCc2ccc(C(F)(F)F)cc2)cc1 (centres undefined)	nt	24	3	6
SMILES	RecA intein inh	CCHF vOTU inh	Mtb FBA inh	GDH-TPI inh
Cc1cccc(C(=O)NNC2=CC(=O)CC(C)(C)C2)c1O	-2	-4	5	37*
COC(=O)c1ccc(N=NN2CCCCCC2)cc1	6	-8	4	32*
COc1ccccc1NC(=O)CSc1nnc(CCC(=O)Nc2ccccc2F)n1C	0	-13	6	18
CC(C)c1nc(SCC(=O)NC2CCCC2)c2c(=O)n(C)c(=O)n(C)c2n1	2	10	0	-2
COc1ccc(-c2cc(C(=O)Nc3ccc(S(=O)(=O)Nc4onc(C)c4C)cc3)c3ccccc3n2)cc1OC	-6	-9	9	42*
Cc1cc(N2CCN(C)CC2)nc2ccc(NC(=O)CCC(=O)NCCC3=CCCCC3)cc12	nt	-15	6	1
CCNc1nc(NCC)nc(N/N=C/c2ccc(N(C)C)cc2)n1	nt	-23	24	38*
CNc1ccccc1/C(O)=C(\C#N)C(=O)NCc1cccs1	nt	-1	nt	nt
COC(=O)N/N=C/c1ccc(-c2ccc(Cl)cc2Cl)o1	0	15	4	34*
Fc1ccc(-c2n[nH]c(=S)n2N=Cc2ccc(OCc3ccccc3)cc2)cc1	nt	18	nt	nt
COc1cccc(-c2c(NC(=O)c3ccco3)oc3ccc(Cl)cc3c2=O)c1	-4	19	0	36*
COc1ccc(C(=O)N2CCC(C)(C(=O)O)C2)cc1OC (centres undefined)	nt	0	5	4
CNc1cnc(-c2ccccc2OC)cn1	nt	-132	125*	19
CC(=O)C1=C(O)C(=Cc2ccccc2)OC1=O	nt	12	11	26
Cc1ccc(CNC(=O)c2cc(S(=O)(=O)N3CCCCC3)ccc2N2CCOCC2)cc1	nt	3	1	6
N#Cc1nc(/C=C/c2ccccc2)oc1NCCCN1CCOCC1	-46	-350	+	26
COc1ccc(NC(=O)CN(C)C(=O)c2cccc3ccccc23)cc1	2	1	131*	1
O=[N+]([O-])c1ccc(-c2cc(-c3ccc(Cl)cc3)n[nH]2)cc1	3	11	-1	27
CC1CCN(C(=O)CN2c3cccc4cccc(c34)S2(=O)=O)CC1	nt	-19	12	-8
O=C(Oc1ccc2ccc(=O)oc2c1)c1ccco1	-1	-402	+	4
COc1ccccc1C1CC(c2cccs2)=Nc2ccccc2S1 (centres undefined)	5	9	-1	6
Cc1c(C(=O)NCCCN2CCCCC2)oc2ccc3c(c12)C(O)CC1(CCCCC1)O3 (centres undefined)	-5	-11	18	15
COc1ccccc1CN1CCCC(CN(CCN(C)C)C(=O)c2ccc(C)cc2)C1 (centres undefined)	-1	-1	1	-10
O=C1OCCN1C(=O)[C@H]1[C@H](c2ccc(Cl)cc2)C(c2ccccc2)=NN1c1ccc(Br)cc1	nt	-82	34*	9
C=CCCC(=O)N1CCCC(C(=O)c2cccc(OC)c2)C1 (centres undefined)	0	-12	0	-1
CCOc1cc(/C=C2\C(=O)N(c3cccc(C(=O)O)c3)N=C2C(F)(F)F)ccc1OCC(=O)Nc1ccccc1OC	33*	nt	nt	nt
COc1cccc(Cn2c3ccc(NC(=O)CC(C)C(F)(F)F)cc3c(=O)n2C)c1 (centres undefined)	nt	-115	143*	9
CC1CCCCC1NC(=O)c1cc2c(=O)n3ccccc3nc2n1C (centres undefined)	i	-148	180*	10

Assay outcomes deposited in PubChem BioAssay by several laboratories.
